# Reference: PubChem BioAssay (NCATS)
# Records with an inconclusive call do not appear. Entries that show only a call come without a potency. Calls of active or inactive are those of the source. The call rests on the fitted dose curve; in most records, active means well fitted curve in the direction sought with a large enough effect; inconclusive means small, poorly fitted or top-dose-only effect, or another doubt; inactive means no such curve, though single readings can be large; an effect the other way counts as inactive or inconclusive.
# Biological target: Calcium and integrin-binding protein 1 (Homo sapiens) (UniProt Q99828)
# Sequence (Q99828 whole entry, looked up): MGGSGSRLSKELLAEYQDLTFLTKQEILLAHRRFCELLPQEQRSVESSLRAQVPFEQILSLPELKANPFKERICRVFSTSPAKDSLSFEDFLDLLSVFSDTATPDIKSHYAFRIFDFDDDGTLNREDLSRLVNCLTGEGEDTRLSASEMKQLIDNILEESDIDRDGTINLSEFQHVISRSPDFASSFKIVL
# Experiment: Confirmatory qHTS for Identification of Calcium Integrin Binding Protein 1 (CIB1) Competitor (AID 1508617); further: nearly all actives have a fitted effect of over 65% in size
# Settings: CIB1 binding competition assay, biochemical qHTS
# Procedure, shortened: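 Compounds at up to 114 uM final met 1 uM GST-tagged CIB1 for 15 min at room temperature (HEPES pH 7.4, 5 mM CaCl2). FITC-labelled alphaIIb peptide, 100 nM, added; polarization read after 15 min more.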
# Potency means the concentration at half of the fitted maximal effect.
row,SMILES,Potency
1,Cc1c(Cc2ccc3ccccc3n2)c2cc(F)ccc2n1CC(=O)O,50.1 µM (active)
2,CC(=O)NC(Cc1c[nH]c2ccccc(=O)c12)C(=O)O (stereo unspecified),44.7 µM (active)
3,COc1ccc(CC(NC(C)=O)C(=O)O)cc1 (stereo unspecified),50.1 µM (active)

# Biological target: Calcium and integrin-binding protein 1 (Homo sapiens) (UniProt Q99828)
# Experiment: Primary qHTS for Identification of Calcium Integrin Binding Protein 1 (CIB1) Competitor (AID 1508620)
# Settings: CIB1-GST / FITC-alphaIIb peptide fluorescence polarization; series mostly up to 57.7 µM
# Procedure, shortened: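 CIB1-GST (1 uM final) and compound incubated 15 min at room temperature before adding FITC-alphaIIb peptide tracer (100 nM final). Competition for binding read by fluorescence polarization (ex 480, em 540) after another 15 min at room temperature.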
row,SMILES,Potency
1,COc1ccccc1N1CCN(CCCCNC(=O)c2ccc(-c3cscn3)cc2)CC1,inactive
2,C=C1CC[C@@]2(OC1)O[C@H]1CC3[C@@H]4CC=C5C[C@H](O[C@H]6OC[C@@H](O)C(O)[C@@H]6O[C@@H]6O[C@@H](C)[C@H](O)[C@@H](O[C@@H]7O[C@H](CO)[C@@H](O)[C@H](O)[C@H]7O)[C@H]6O)C[C@@H](O)[C@]5(C)C4CC[C@]3(C)[C@H]1[C@@H]2C (stereo partly specified),inactive
3,C/C=C/C=C/C(=O)OC1CC/C=C/C(O)C(O)C(CCC)OC1=O (stereo unspecified),inactive
4,CC(NC(=O)[C@H](Cc1ccccc1)NC(=O)OCc1ccccc1)C(=O)CF (stereo partly specified),inactive
5,CN1C(=O)N(c2cc(Cl)cc(Cl)c2)C(=O)[C@@]1(C)Cc1ccc(Br)cc1,inactive
6,Cc1c(Cc2ccc3ccccc3n2)c2cc(F)ccc2n1CC(=O)O,44.7 µM (active)
7,CC1(C)CC[C@]2(C(=O)O)CC[C@]3(C)C(=CCC4[C@@]5(C)C[C@H](O)[C@H](O[C@@H]6O[C@H](CO)[C@@H](O)[C@H](O)[C@H]6O)[C@@](C)(CO)C5[C@H](O)C[C@]43C)[C@@H]2C1 (stereo partly specified),inactive
8,CC(=O)OC(C)(C)/C=C/C(=O)[C@](C)(O)C1[C@H](O)C[C@@]2(C)[C@@H]3CC=C4[C@@H](C[C@H](O[C@@H]5O[C@H](CO)[C@@H](O)[C@H](O)[C@H]5O)C(=O)C4(C)C)[C@]3(C)C(=O)C[C@]12C (stereo partly specified),inactive
